Calls of active or inactive are those of the source. How the source made its calls: active means hit-call score of the fitted dose curve at least 0.9, where 1 is the maximum; inactive means score below 0.9.
read-out: Hypoxia-inducible factor 1-alpha (Homo sapiens) (UniProt Q16665); assay: LTEA_HepaRG_HIF1A: Life Technologies and Expression Analysis (LTEA) Assay for Hypoxia-inducible factor 1 (HIF1A) Trancription factor using HepaRG (AID 2283503); settings: mRNA level, 48 h; actives raise or lower the signal
Outline: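 HIF1A transcript level read by qRT-PCR (ACTB, GAPDH, POLR2A normalization) after 48 h chemical exposure of HepaRG cultures. Eight half-log concentrations, top 100 uM, 0.5% DMSO vehicle, duplicates; bidirectional curve fit against DMSO baseline.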

Hypoxia-inducible factor 1-alpha (Homo sapiens), sequence (Q16665 whole entry, looked up): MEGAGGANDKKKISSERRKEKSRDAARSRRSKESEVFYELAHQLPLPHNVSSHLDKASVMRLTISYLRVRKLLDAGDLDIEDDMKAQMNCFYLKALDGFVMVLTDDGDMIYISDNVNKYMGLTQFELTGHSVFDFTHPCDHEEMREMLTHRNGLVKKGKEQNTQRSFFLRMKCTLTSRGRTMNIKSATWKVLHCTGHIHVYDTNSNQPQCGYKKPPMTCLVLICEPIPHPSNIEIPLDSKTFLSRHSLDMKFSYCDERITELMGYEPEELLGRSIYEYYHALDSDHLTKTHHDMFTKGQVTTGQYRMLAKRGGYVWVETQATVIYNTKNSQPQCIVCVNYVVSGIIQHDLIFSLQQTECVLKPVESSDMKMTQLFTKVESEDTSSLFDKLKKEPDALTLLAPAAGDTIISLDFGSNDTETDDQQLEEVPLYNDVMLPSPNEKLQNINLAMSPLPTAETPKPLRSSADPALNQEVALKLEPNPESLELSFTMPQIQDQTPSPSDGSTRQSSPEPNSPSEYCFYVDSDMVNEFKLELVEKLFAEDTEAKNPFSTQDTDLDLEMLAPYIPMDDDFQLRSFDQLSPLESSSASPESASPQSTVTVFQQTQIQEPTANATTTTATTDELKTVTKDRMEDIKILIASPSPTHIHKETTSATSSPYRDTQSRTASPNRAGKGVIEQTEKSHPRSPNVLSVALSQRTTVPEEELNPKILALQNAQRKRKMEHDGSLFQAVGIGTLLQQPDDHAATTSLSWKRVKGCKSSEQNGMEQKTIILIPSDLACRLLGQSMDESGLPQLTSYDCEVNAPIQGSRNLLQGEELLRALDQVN

Compound	outcome	AC50
COC(=O)c1c(C(F)F)nc(C(F)(F)F)c(C2=NCCS2)c1CC(C)C	inactive	–
Cn1c(-c2ccccc2)cc(-c2ccccc2)[n+]1C	inactive	–
COC(=O)NS(=O)(=O)c1ccc(N)cc1	inactive	–
CC(C)Nc1nc(Cl)nc(NC(C)C)n1	inactive	–
COC(=O)NC(=S)Nc1ccccc1NC(=S)NC(=O)OC	inactive	–
Clc1cccc(C(Cl)(Cl)Cl)n1	inactive	–
COP(=S)(OC)Oc1ccc([N+](=O)[O-])c(C)c1	inactive	–
CCOP(=S)(OCC)Oc1nc(Cl)n(C(C)C)n1	inactive	–
CCCCC(O)(Cn1cncn1)c1ccc(Cl)cc1Cl (stereo not drawn)	–	80.6 µM (active)
O=C(Nc1ccccc1-c1ccc(Cl)cc1)c1cccnc1Cl	inactive	–
CCNC(=O)NC(=O)C(C#N)=NOC	inactive	–
CCN(CC)C(=O)C(C)Oc1cccc2ccccc12 (stereo not drawn)	inactive	–
CC1(C)CON(Cc2ccccc2Cl)C1=O	inactive	–
CCOc1nc(C(Cl)(Cl)Cl)ns1	inactive	–
CN=C=S	inactive	–
C=C(C)CN(CC)c1c([N+](=O)[O-])cc(C(F)(F)F)cc1[N+](=O)[O-]	inactive	–
Nc1c(Cl)c(Cl)nc(C(=O)O)c1Cl	inactive	–

Compound	outcome	AC50
CC1(C)C(C=C(Cl)Cl)C1C(=O)OC(C#N)c1cccc(Oc2ccccc2)c1 (stereo not drawn)	inactive	–
Cc1cnc(C2=NC(C)(C(C)C)C(=O)N2)c(C(=O)O)c1 (stereo not drawn)	inactive	–
CSC(=O)c1c(C(F)F)nc(C(F)(F)F)c(C(=O)SC)c1CC(C)C	inactive	–
CCOc1cc(C(C)(C)C)ccc1C1COC(c2c(F)cccc2F)=N1 (stereo not drawn)	inactive	–
COC(=O)N(C(=O)N1CO[C@@]2(C(=O)OC)Cc3cc(Cl)ccc3C2=N1)c1ccc(OC(F)(F)F)cc1	inactive	–
CC(C)N1C(=O)c2ccccc2NS1(=O)=O	inactive	–
CCCC(=NOCC)C1=C(O)CC(CC(C)SCC)CC1=O (stereo not drawn)	inactive	–
C=CCOC(=O)C(C)(C)OC(=O)c1cc(-n2c(=O)cc(C(F)(F)F)n(C)c2=O)ccc1Cl	inactive	–
CC(C)Oc1cccc(NC(=O)c2ccccc2C(F)(F)F)c1	inactive	–
CC(C)NC(=O)N1CC(=O)N(c2cc(Cl)cc(Cl)c2)C1=O	inactive	–
CC(C)(C)C(=O)C(Oc1ccc(Cl)cc1)n1cncn1 (stereo not drawn)	inactive	–
CC1(C)CCC(=Cc2ccc(Cl)cc2)C1(O)Cn1cncn1 (stereo not drawn)	inactive	–
COCC(=O)N(c1c(C)cccc1C)C(C)C(=O)OC (stereo not drawn)	inactive	–
CCOc1nc(F)cc2nc(S(=O)(=O)Nc3c(Cl)cccc3Cl)nn12	inactive	–
COP(=O)(OC)O/C(C)=C/C(=O)N(C)C	inactive	–
CC(C)N1C(=O)N(c2ccccc2)CSC1=NC(C)(C)C	inactive	–

From PubChem BioAssay (EPA / NIEHS)
